Data from PubChem BioAssay (NCATS).
Results filed as inconclusive are left out. The source made the active and inactive calls. Calls come from the whole dose curve; as a rule, active = well fitted curve in the direction sought with a large enough effect; inconclusive = small, poorly fitted or top-dose-only effect, or another doubt; inactive = no such curve, though single readings can be large; an effect the other way counts as inactive or inconclusive.

Experiments:
[1] = molecular target: Glutathione peroxidase 1 (Homo sapiens) (UniProt P07203); assay: Primary qHTS Assay for Inhibitors of Recombinant Selenoprotein Glutathione Peroxidase 1 (GPX1) (AID 1845191); note: nearly all actives have a fitted effect of over 65% in size; for activity, negative = inhibition: % is set by controls: 0 for no effect and ±100 for the full control effect
Glutathione peroxidase 1 (Homo sapiens), sequence (P07203 whole entry, looked up): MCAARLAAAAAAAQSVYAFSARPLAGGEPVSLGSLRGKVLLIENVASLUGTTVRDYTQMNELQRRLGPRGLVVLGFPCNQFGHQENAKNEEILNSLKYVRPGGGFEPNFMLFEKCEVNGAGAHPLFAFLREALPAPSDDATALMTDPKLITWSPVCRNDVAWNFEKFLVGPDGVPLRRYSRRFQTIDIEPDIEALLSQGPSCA
In short: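 GR-coupled readout: NADPH consumption tracked by fluorescence, ex 340/em 450 nm, at t=0 and after 15 min at RT. Final mix 10 nM GPX1, 1 mM GSH, 0.5 mM CHP, 0.5 mM NADPH, 100 nM GR, 0.01% BSA, following 30 min enzyme–compound preincubation.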

[2] = molecular target: Phospholipid hydroperoxide glutathione peroxidase GPX4 (Homo sapiens) (UniProt P36969); assay: Primary qHTS Assay for Inhibitors of Recombinant Selenoprotein Glutathione Peroxidase 4 (GPX4) (AID 1845192); note: nearly all actives have a fitted effect of over 65% in size
Phospholipid hydroperoxide glutathione peroxidase GPX4 (Homo sapiens), sequence (P36969 whole entry, looked up): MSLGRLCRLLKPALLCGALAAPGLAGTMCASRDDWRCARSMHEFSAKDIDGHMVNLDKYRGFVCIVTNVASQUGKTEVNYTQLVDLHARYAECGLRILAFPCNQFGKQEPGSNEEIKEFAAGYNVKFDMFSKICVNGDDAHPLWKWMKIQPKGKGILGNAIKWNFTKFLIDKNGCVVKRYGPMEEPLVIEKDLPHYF
In short: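 Steps: GPX4 plus compound, 30 min RT; add GR/GSH/NADPH master mix; start with cumene hydroperoxide; read 340/450 nm fluorescence at 0 and 15 min. Finals were 200 nM GPX4, 1 mM GSH, 0.5 mM CHP, 0.5 mM NADPH, 100 nM GR.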

[3] = molecular target: Luciferin 4-monooxygenase (Photinus pyralis) (UniProt P08659); assay: Primary firefly luciferase (FLuc) qHTS assay for identification of artifact compounds. (AID 1845220); note: nearly all actives have a fitted effect of over 60% in size
In short: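 Enzymatic FLuc inhibition assay: compounds pre-exposed to luciferin/ATP (10 uM each) for 15 min, then purified P. pyralis enzyme at 10 nM added. Read-out: luminescence at 5 min.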

[4] = test system: Nanoluciferase (engineered Oplophorus gracilirostris luciferase); assay: Primary Nanoluciferase (NLuc) qHTS assay for identification of artifact compounds. (AID 1845222);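 note: NLuc secreted into diluted conditioned medium of S16 cells; series mostly up to about 54 µM; 0% = DMSO and -100% = no enzyme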
In short: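 S16 cell supernatant NLuc, 1:55; cpds qHTS; 15 min RT dark; Nano-Glo substrate 1:100, 5 min; luminescence; Hill fit of % inhibition.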

[5] = Primary redox qHTS assay for identification of artifact compounds. (AID 1845223);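 note: 0% = DMSO and 100% = reference compound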
In short: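 Redox-cycling detection via DTT (250 uM final) oxidation coupled to Amplex Red (25 uM)/HRP (250 mU/mL) in HBSS. 15 min preincubation plus 30 min after DTT, room temperature. Ex/Em 525/598 nm; 4-parameter Hill fit against DMSO and 10 uM DA3003.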

COC(=O)[C@@H](NC(=O)[C@H](CC(C)C)NC(=O)N(Cc1ccccc1)C[C@@H](O)[C@H](Cc1ccccc1)NC(=O)OC(C)(C)C)C(C)C
inactive: Potency [1] | Potency [2] | outcome [3] inactive [at 11.6 µM] | activity, negative = inhibition [4] -4.83% [at 11.6 µM] | redox activity (% of DA3003) [5] 19.1% [at 11.5 µM]

NC(N)=NCCC[C@H](NC(=O)c1sccc1NS(=O)(=O)c1cccc2nsnc12)C(=O)O
inactive: Potency [1] | Potency [2] | Potency [3] | Potency [4] | Potency [5]

COc1c(O[C@@H]2O[C@H](CO)[C@@H](O)[C@H](O)[C@H]2O)c(CCC(=O)O)cc2ccoc12
inactive: Potency [1] | Potency [2] | Potency [3] | Potency [4] | Potency [5]

O=C(O)Cc1cn([C@@H]2O[C@H](CO)[C@@H](O)[C@H](O)[C@H]2O[C@@H]2O[C@H](CO)[C@@H](O)[C@H](O)[C@H]2O)c2ccccc12
inactive: Potency [1] | Potency [2] | Potency [3] | Potency [4] | Potency [5]

CC1(C)C2CCC1(C)C(OC(=O)C(O)(CC(=O)O)CC(=O)O)C2 (stereo not given)
inactive: Potency [1] | Potency [2] | Potency [3] | Potency [4] | Potency [5]

CC/C=C\[C@H](O)[C@H](O)C1=C(C)C(=O)[C@]2(O1)C(=O)N[C@@](O)(C(=O)c1ccccc1)[C@@H]2O
inactive: Potency [1] | Potency [2] | Potency [3] | Potency [4] | Potency [5]

COC(=O)C1=CO[C@@H](O[C@@H]2O[C@H](CO)[C@@H](O)[C@H](O)[C@H]2O)[C@@H]2[C@@H](C(=O)O)CC[C@H]12
inactive: Potency [1] | Potency [2] | Potency [3] | Potency [4] | Potency [5]

OC[C@@]1(O)CO[C@H](OC[C@H]2O[C@@H](OCCc3ccccc3)[C@H](O)[C@@H](O)[C@@H]2O)[C@@H]1O
inactive: Potency [1] | Potency [2] | Potency [3] | Potency [4] | Potency [5]

O=C(O)c1cccc(C(=O)CCC2OC(n3cnc4c(=O)[nH]cnc43)C(O)C2O)c1 (stereo not given)
inactive: Potency [1] | Potency [2] | Potency [3] | Potency [4] | Potency [5]

CC(=O)OC[C@@]12C(=O)C[C@@H](C)[C@]3(C[C@@H](c4ccoc4)OC3=O)[C@H]1CC[C@H](OC(C)=O)[C@]21CO1
inactive: Potency [1] | Potency [2] | Potency [3] | Potency [4] | Potency [5]

Cc1c(Cc2ccc3ccccc3n2)c2cc(F)ccc2n1CC(=O)O
inactive: Potency [1] | Potency [2] | Potency [3] | Potency [4] | Potency [5]

CC(NC(=O)CC(=O)O)C(=O)Nc1ccccc1C(N)=O (stereo not given)
inactive: Potency [1] | Potency [2] | Potency [3] | Potency [4] | Potency [5]

Oc1ccc(CC2NCCc3cc(O)c(O)cc32)cc1 (stereo not given)
inactive: Potency [1] | Potency [2] | Potency [3] | Potency [4] | Potency [5]

C[C@]1(O)CC[C@@H]2C(C(=O)O)=CO[C@@H](O[C@@H]3O[C@H](CO)[C@@H](O)[C@H](O)[C@H]3O)[C@@H]21
inactive: Potency [1] | Potency [2] | Potency [3] | Potency [4] | Potency [5]

O=C(O)Cc1cn([C@@H]2OC[C@@H](O[C@@H]3O[C@H](CO)[C@@H](O)[C@H](O)[C@H]3O)[C@H](O)[C@H]2O[C@@H]2O[C@H](CO)[C@@H](O)[C@H](O)[C@H]2O)c2ccccc12
inactive: Potency [1] | Potency [2] | Potency [3] | Potency [4] | Potency [5]

C[C@@H]1O[C@@H](OC(=O)Cc2ccccc2)[C@H](O)[C@H](O)[C@H]1O
inactive: Potency [1] | Potency [2] | Potency [3] | Potency [4] | Potency [5]

CC1=CC23[C@H](C=C(C(=O)O)[C@@H]2COC(=O)[C@]3(O)CO)[C@@H]1C (stereo not given in full)
inactive: Potency [1] | Potency [2] | Potency [3] | Potency [4] | Potency [5]

COc1cc(C(CO)C(OC2OC(CO)C(O)C(O)C2O)c2ccc(O)c(OC)c2)ccc1O (stereo not given)
inactive: Potency [1] | Potency [2] | Potency [3] | Potency [4] | Potency [5]

CCC(C)C(C(=O)O)N1Cc2c(OCC=C(C)C)c(C)c(OC)c(C(=O)O)c2C1=O (stereo not given)
inactive: Potency [1] | Potency [2] | Potency [3] | Potency [4] | Potency [5]

Cc1[nH]c2ccccc2c1CC(=O)N[C@@H](Cc1ccccc1)C(=O)N(C)c1ccccc1
inactive: Potency [1] | Potency [2] | Potency [3] | Potency [4] | Potency [5]

O=C(O)C[C@H]1CCC(=O)[C@@H]1C/C=C\CCO
inactive: Potency [1] | Potency [2] | Potency [3] | Potency [4] | Potency [5]

O=C(Nc1ccc(N2CCC(C(=O)N3CCOCC3)CC2)cc1)c1cnc(Oc2ccccc2)nc1
inactive: Potency [1] | Potency [2] | Potency [3] | Potency [4] | Potency [5]

CC1=C(C(=O)OC2OC(COC3OC(CO)C(O)C(O)C3O)C(O)C(O)C2O)C(C)(C)CCC1 (stereo not given)
inactive: Potency [1] | Potency [2] | Potency [3] | Potency [4] | Potency [5]

C[C@H]1[C@@H](O)[C@H](O)C2[C@]3(C)C([C@@H](O)[C@H]4OC(=O)[C@@H]1[C@@]24C)[C@](C)(O)C=C[C@H]3O[C@@H]1O[C@H](CO)[C@@H](O)[C@H](O)[C@H]1O (stereo not given in full)
inactive: Potency [1] | Potency [2] | Potency [3] | Potency [4] | Potency [5]

O=C(/C=C/c1ccc(O)cc1)OC[C@H]1O[C@H](O[C@@]2(CO)O[C@@H](CO)[C@H](O)[C@H]2O)[C@H](O)[C@@H](O)[C@@H]1O
inactive: Potency [1] | Potency [2] | Potency [3] | Potency [4] | Potency [5]
